In PubChem BioAssay (NCI):
About 83,000 compounds went through this panel and 20% of them were active in at least one assay; those are over-represented in the sample as a whole.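 Step 1: grow cells in 96-well plates. Step 2: add test compound at a single concentration. Step 3: incubate 48 h. Step 4: record percent growth.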 Active and inactive are the calls of the source. How the source made its calls: active means growth percent below 10; inactive means the rest.

Tested on: COLO 205 colon
Assay: NCI-60 one-dose screen, 48 h (100 = growth as untreated, 0 = no growth, -100 = all killed)
Conditions: 10 µM unless noted

| Compound | growth |
| --- | --- |
| COc1ccc(/C(=C\c2cc(OC)c(OC)c(OC)c2)C(=O)N2CCNCC2)cc1 | 113% (inactive) |
| O=c1c2sc3ncc(Cl)cc3c2nnn1-c1cccc(Cl)c1 | 89.4% (inactive) |
| F | 40.3% [6.87 mM] (inactive) |
| CC1=C(C(=O)Nc2ccc(F)cc2)C(c2ccc(C)cc2)C2=C(CC(C)(C)CC2=O)N1 (stereo not given) | 105% (inactive) |
| CC[C@H](Nc1nc(N)nc(C2CC2)c1C#N)c1nc2cccc(NCc3ccc(C(=O)NO)cc3)c2c(=O)n1-c1ccccc1 | -17.8% (active) |
| CC(C)N1CCN(c2ccncc2S(=O)(=O)N2CCN(C)CC2)CC1 | 105% (inactive) |
| c1ccc(C(CC2=NCCCN2)c2ccccc2)cc1 | 102% (inactive) |
| Clc1ccc2c(c1)-c1ccccc1C1=NCCN12 | 7.28% (active) |
| O=C(C=P(c1ccccc1)(c1ccccc1)c1ccccc1)CCl | -53.9% (active) |
| COc1cc(/C=C/C(=O)c2ccc(NC(=O)CSc3nnc(-c4ccc(Cl)cc4)n3-c3ccccc3)cc2)cc(OC)c1OC | 79.8% (inactive) |
| OC(c1cc2cc(Cl)ccc2c2cc(C(F)(F)F)ccc12)C1CCCCN1 (stereo not given) | -87.2% (active) |
| Clc1cc(Br)ccc1-c1ccc(CNCC2CCNCC2)o1 | 27.9% (inactive) |
| CN1CCN(Cc2ccc(NC(=O)c3cncc(C#Cc4ncc5cnccn45)c3)cc2C(F)(F)F)CC1 | 17% (inactive) |
| CC1=C(C(=O)Nc2ccc(F)cc2)C(c2ccc(Cl)cc2)C2=C(CC(C)(C)CC2=O)N1 (stereo not given) | 97% (inactive) |
| CCOC(=O)c1ccc(N(CCC(=O)O)C(C)=O)cc1 | 119% (inactive) |
